Common to all, as to experiment: DAPPL (digital affinity profiling via proximity ligation, sequencing); 10 mM Tris-HCl pH 7.5, 50 mM NaCl, 1 mM DTT, 4% glycerol, room temperature, 30 min; GST-TFs on glutathione beads, 16-mer random dsDNA library, 0.1% formaldehyde crosslink after washing; high values mean tight binding
For test [1], the target named is T1, FEV (Homo sapiens, UniProt Q99581 1-238).
T1 sequence: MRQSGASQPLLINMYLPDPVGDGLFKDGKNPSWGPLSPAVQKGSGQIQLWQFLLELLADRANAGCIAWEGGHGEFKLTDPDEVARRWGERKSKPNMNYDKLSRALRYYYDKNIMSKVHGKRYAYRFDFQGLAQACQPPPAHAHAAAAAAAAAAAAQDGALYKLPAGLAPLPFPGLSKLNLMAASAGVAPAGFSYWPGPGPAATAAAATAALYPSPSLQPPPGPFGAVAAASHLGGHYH
The conditions noted are these: protein: recombinant; tags: N-terminal GST; dsDNA, one strand shown. The essentials: (§1)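 After expression in yeast as GST fusions, human transcription factors were bound to glutathione beads, DNA-barcoded and mixed with a tag-only sample. The pools were incubated with 200 nmole of a 16-mer random double-stranded DNA library in Tris/NaCl/DTT/glycerol buffer (30 min, room temperature), washed and crosslinked with 0.1% formaldehyde. Proximity ligation with BsaI/T4 ligase ran for 1 h at 37 °C, before PCR amplification and sequencing on an Illumina NextSeq500. Binding signal is a hexamer's read frequency for a factor divided by its frequency for the tag-only sample.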

Test [2] addresses ETV5 (Homo sapiens, UniProt P41161 1-510). The note with it: protein: recombinant; tags: N-terminal GST; dsDNA, one strand shown. The essentials: as §1
The target in test [3] is HSF1 (Homo sapiens, UniProt Q00613 1-529). The note with it: protein: recombinant; tags: N-terminal GST; chain copies: 3; dsDNA, one strand shown. The essentials:
as §1

Test [4] concerns the target T2, SPIC (Homo sapiens, UniProt Q8N5J4 1-248).
T2 sequence: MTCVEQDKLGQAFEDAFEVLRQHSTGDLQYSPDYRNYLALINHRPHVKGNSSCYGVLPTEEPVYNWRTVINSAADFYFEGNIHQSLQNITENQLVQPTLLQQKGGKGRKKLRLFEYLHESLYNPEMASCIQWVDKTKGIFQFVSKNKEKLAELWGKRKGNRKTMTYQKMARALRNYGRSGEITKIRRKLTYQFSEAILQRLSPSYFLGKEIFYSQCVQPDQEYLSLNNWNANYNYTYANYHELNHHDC
The conditions noted are these: protein: recombinant; tags: N-terminal GST; dsDNA, one strand shown. The essentials:
as §1

Test [5] concerns the target ELF4 (Homo sapiens, UniProt Q99607 1-663). The conditions noted are these: protein: recombinant; tags: N-terminal GST; dsDNA, one strand shown. The essentials: as §1
In test [6] the target is T3, ELK4 (Homo sapiens, UniProt P28324-2 1-405).
T3 sequence: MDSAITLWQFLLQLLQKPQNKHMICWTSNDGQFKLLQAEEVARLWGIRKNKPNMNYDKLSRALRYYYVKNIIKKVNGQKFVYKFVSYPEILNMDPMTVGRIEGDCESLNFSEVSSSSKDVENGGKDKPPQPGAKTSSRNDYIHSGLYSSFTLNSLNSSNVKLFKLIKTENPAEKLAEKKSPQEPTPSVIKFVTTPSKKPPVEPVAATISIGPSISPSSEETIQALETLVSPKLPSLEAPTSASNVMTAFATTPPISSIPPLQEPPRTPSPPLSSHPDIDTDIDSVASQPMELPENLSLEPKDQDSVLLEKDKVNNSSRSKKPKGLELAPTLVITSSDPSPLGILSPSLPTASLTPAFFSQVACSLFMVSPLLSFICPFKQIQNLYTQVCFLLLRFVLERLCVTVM
The note with it: protein: recombinant; tags: N-terminal GST; dsDNA, one strand shown. The essentials: as §1

Test [7] has as its target T4, ETV2 (Homo sapiens, UniProt O00321 1-342).
T4 sequence: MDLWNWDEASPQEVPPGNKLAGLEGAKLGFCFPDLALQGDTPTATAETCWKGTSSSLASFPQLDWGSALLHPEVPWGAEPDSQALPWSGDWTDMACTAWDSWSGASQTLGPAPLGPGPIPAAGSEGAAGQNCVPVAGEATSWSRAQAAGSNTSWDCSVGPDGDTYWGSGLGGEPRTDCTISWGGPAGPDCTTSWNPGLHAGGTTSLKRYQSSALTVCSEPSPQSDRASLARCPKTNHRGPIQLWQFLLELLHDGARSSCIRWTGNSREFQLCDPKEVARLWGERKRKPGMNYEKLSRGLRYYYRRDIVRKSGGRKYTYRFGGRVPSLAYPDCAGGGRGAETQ
The note with it: protein: recombinant; tags: N-terminal GST; dsDNA, one strand shown. The essentials:
as §1

The target in test [8] is T5, ELF3 (Homo sapiens, UniProt P78545 1-371).
T5 sequence: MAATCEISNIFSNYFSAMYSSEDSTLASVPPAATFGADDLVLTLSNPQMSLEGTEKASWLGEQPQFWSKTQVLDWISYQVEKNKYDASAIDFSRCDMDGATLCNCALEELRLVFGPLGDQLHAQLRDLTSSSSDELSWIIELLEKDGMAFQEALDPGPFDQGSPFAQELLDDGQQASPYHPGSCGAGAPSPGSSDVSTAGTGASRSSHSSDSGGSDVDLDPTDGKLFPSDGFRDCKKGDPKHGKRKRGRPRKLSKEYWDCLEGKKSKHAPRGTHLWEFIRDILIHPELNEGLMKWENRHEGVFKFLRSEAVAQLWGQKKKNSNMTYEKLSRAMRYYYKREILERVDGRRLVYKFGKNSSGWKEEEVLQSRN
The note with it: protein: recombinant; tags: N-terminal GST; dsDNA, one strand shown. The essentials: as §1

The target of test [9] is CRX (Homo sapiens, UniProt O43186 1-299). The conditions noted are these: protein: recombinant; tags: N-terminal GST; dsDNA, one strand shown. The essentials:
as §1

Test [10] deals with ETV1 (Homo sapiens, UniProt P50549 1-477). The conditions noted are these: protein: recombinant; tags: N-terminal GST; dsDNA, one strand shown. The essentials: as §1
ETV1, sequence (P50549 whole entry): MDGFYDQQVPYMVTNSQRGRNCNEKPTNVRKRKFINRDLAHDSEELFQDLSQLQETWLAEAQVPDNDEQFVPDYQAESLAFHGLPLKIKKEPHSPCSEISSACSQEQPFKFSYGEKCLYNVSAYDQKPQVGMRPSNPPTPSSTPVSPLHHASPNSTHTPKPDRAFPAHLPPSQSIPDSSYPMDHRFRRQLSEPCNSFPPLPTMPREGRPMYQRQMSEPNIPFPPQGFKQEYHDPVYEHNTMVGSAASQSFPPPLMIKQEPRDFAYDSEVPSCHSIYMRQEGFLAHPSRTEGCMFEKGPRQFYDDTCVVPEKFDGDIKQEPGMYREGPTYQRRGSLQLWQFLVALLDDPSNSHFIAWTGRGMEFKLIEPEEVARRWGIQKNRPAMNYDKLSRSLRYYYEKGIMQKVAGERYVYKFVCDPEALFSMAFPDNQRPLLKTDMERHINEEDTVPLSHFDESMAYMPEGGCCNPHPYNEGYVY
In test [11] the target is T6, ERF (Homo sapiens, UniProt P50548 1-548).
T6 sequence: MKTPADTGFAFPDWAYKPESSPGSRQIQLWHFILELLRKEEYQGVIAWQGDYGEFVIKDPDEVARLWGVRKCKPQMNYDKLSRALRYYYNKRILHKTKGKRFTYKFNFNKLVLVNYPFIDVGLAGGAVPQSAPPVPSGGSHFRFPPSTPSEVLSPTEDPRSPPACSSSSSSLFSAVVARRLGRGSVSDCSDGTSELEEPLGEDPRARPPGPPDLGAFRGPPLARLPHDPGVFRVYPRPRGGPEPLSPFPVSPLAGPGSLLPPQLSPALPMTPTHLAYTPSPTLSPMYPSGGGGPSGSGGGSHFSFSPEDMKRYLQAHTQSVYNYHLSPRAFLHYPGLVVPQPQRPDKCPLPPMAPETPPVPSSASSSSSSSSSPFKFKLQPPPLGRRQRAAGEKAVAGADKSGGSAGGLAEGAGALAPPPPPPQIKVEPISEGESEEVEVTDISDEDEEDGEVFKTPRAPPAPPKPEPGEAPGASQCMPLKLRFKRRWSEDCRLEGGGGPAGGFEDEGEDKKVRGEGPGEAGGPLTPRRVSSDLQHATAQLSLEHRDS
The conditions noted are these: protein: recombinant; tags: N-terminal GST; dsDNA, one strand shown. The essentials: as §1

Test [12] deals with T7, ETV3L (Homo sapiens, UniProt Q6ZN32 1-361).
T7 sequence: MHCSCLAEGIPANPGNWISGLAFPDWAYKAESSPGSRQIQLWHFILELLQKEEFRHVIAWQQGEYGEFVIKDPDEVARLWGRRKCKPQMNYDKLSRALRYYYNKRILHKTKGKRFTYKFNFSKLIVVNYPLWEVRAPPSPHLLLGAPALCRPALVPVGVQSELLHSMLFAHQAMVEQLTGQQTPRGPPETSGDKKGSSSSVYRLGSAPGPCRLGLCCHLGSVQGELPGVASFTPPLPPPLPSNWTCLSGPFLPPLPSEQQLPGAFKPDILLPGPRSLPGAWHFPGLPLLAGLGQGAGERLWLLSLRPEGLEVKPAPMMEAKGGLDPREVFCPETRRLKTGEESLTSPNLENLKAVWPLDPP
The conditions noted are these: protein: recombinant; tags: N-terminal GST; dsDNA, one strand shown. The essentials:
as §1

For test [13], the target named is T8, ETS2 (Homo sapiens, UniProt P15036 1-469).
T8 sequence: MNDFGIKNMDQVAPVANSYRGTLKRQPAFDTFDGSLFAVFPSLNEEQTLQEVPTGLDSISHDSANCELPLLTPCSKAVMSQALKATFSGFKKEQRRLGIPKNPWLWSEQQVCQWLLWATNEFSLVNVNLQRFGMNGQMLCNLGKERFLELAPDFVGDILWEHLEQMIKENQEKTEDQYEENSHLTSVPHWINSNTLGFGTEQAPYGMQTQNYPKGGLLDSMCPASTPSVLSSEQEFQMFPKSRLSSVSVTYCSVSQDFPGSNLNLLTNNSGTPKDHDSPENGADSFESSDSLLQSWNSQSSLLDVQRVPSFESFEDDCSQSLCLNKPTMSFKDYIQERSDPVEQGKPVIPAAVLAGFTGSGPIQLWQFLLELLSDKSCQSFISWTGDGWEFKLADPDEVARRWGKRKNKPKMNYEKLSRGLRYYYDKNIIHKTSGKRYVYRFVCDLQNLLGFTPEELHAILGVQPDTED
The note with it: protein: recombinant; tags: N-terminal GST; dsDNA, one strand shown. The essentials:
as §1

Test [14] has as its target T9, SPDEF (Homo sapiens, UniProt O95238 1-335).
T9 sequence: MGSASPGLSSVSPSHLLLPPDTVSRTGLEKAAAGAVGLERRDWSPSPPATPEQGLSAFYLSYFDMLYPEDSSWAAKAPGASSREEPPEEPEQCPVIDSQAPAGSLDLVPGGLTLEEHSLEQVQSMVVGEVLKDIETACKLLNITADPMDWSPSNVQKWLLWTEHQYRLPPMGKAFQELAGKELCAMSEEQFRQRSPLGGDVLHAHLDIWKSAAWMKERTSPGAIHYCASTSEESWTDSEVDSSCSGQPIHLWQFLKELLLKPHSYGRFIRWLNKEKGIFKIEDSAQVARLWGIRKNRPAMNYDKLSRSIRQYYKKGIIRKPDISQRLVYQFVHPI
The note with it: protein: recombinant; tags: N-terminal GST; dsDNA, one strand shown. The essentials: as §1

The target of test [15] is T10, ETV7 (Homo sapiens, UniProt Q9Y603 1-341).
T10 sequence: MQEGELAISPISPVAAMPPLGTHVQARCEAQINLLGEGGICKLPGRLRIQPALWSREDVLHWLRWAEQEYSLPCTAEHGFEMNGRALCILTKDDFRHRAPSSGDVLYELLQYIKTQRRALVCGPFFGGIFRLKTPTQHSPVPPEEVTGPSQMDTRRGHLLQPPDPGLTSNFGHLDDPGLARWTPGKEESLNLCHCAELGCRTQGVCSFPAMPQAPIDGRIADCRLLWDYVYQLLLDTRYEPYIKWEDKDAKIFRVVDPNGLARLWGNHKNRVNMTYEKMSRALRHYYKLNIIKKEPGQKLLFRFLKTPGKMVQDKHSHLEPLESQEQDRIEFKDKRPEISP
The note with it: protein: recombinant; tags: N-terminal GST; dsDNA, one strand shown. The essentials: as §1

Test [16] deals with T11, ELF5 (Homo sapiens, UniProt Q9UKW6-2 1-255).
T11 sequence: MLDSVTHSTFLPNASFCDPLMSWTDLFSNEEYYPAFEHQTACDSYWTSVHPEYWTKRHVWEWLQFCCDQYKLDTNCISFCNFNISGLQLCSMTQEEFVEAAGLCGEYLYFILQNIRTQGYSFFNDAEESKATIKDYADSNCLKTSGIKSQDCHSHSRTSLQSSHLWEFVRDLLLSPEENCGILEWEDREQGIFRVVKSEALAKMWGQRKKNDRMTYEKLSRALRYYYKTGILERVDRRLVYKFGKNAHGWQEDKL
The conditions noted are these: protein: recombinant; tags: N-terminal GST; dsDNA, one strand shown. The essentials: as §1

In test [17] the target is T12, ETV3 (Homo sapiens, UniProt P41162-2 1-143).
T12 sequence: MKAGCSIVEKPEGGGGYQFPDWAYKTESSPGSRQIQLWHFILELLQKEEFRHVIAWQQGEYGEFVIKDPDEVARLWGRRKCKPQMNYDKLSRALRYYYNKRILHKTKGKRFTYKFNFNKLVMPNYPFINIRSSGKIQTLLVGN
The conditions noted are these: protein: recombinant; tags: N-terminal GST; dsDNA, one strand shown. The essentials:
as §1

The target in test [18] is ETV6 (Homo sapiens, UniProt P41212 1-452). The note with it: protein: recombinant; tags: N-terminal GST; dsDNA, one strand shown. The essentials: as §1
ETV6, sequence (P41212 whole entry): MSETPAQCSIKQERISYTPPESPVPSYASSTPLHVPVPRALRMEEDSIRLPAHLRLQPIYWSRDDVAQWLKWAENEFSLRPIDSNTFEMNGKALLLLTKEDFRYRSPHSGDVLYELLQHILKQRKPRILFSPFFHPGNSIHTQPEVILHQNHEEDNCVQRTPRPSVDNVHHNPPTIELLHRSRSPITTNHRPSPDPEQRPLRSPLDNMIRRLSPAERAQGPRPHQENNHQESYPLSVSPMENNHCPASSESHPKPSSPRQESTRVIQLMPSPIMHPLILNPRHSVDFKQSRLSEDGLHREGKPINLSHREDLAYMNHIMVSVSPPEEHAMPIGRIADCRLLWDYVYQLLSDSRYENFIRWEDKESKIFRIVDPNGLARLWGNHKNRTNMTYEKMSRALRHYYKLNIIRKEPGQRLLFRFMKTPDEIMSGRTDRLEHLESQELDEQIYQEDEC

This passage reports binding signal results from PMC7862700, “An all-to-all approach to the identification of sequence-specific readers for epigenetic DNA modifications on cytosine”.

ETV5, sequence (P41161 whole entry): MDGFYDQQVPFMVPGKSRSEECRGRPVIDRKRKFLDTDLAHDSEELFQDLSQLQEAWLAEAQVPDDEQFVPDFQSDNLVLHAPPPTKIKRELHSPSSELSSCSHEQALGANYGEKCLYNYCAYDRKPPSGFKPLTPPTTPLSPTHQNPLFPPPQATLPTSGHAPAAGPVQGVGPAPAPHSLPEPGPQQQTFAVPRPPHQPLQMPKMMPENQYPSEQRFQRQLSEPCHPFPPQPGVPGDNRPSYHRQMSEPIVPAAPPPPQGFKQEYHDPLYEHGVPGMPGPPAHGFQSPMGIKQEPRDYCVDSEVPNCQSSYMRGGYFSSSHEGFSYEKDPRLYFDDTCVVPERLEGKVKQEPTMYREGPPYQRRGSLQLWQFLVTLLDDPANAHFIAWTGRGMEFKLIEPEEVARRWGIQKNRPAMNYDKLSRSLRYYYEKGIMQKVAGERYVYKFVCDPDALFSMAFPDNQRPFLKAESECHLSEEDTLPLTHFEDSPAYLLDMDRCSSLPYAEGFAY
HSF1, sequence (Q00613 whole entry): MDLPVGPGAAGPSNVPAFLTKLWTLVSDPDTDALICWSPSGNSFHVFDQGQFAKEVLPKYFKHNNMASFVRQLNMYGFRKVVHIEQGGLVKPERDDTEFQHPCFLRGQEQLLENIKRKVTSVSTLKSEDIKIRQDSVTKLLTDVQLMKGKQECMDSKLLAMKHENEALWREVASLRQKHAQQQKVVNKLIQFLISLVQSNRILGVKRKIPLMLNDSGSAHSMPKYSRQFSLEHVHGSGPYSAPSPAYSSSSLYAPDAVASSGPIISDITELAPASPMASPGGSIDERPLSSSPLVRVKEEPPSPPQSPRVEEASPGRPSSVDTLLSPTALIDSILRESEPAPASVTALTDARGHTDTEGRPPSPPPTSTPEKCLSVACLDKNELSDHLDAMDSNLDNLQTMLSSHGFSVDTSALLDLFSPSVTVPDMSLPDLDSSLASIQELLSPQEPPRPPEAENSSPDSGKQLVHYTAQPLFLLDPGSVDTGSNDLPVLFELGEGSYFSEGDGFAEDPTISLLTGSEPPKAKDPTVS
ELF4, sequence (Q99607 whole entry): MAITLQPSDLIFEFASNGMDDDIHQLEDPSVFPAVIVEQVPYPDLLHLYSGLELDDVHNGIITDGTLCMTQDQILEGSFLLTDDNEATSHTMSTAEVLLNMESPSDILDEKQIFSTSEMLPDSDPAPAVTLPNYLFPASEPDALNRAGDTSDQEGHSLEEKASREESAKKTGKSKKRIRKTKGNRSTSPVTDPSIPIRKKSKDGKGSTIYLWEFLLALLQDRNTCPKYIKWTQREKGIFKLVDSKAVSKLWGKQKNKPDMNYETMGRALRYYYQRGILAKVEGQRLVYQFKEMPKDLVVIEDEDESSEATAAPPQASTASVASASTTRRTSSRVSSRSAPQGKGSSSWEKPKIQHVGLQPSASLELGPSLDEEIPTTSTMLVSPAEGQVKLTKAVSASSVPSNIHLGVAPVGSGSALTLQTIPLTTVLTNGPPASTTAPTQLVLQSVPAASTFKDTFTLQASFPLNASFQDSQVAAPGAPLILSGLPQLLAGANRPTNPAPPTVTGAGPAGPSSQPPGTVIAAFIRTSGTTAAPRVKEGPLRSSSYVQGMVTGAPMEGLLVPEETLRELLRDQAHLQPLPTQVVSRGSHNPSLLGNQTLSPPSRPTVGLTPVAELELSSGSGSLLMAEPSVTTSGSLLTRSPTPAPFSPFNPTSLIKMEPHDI
CRX, sequence (O43186 whole entry): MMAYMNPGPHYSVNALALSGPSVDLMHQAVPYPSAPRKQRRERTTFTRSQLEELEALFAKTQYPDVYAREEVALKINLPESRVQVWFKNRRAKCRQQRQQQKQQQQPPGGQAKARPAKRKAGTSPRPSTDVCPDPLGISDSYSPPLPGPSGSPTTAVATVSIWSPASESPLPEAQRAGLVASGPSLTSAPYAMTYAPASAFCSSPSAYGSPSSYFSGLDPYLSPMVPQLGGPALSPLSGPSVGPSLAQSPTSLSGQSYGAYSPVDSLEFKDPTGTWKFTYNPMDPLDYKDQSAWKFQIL

On to TACGCT, for which the binding signal in [1] was 1.32 fold enrichment (6-mer frequency, TF over GST control); in test [2] it was 1.3 fold enrichment (6-mer frequency, TF over GST control); in [3], 1.28 fold enrichment (6-mer frequency, TF over GST control); in test [4] it was 1.21 fold enrichment (6-mer frequency, TF over GST control); in [5] it was 1.39 fold enrichment (6-mer frequency, TF over GST control); in [6], 1.26 fold enrichment (6-mer frequency, TF over GST control). Besides, the binding signal in test [7] was 1.23 fold enrichment (6-mer frequency, TF over GST control); in [8], 1.29 fold enrichment (6-mer frequency, TF over GST control); in test [9], 1.48 fold enrichment (6-mer frequency, TF over GST control); in test [10], 1.25 fold enrichment (6-mer frequency, TF over GST control); in test [11], 1.4 fold enrichment (6-mer frequency, TF over GST control); in test [12], 1.27 fold enrichment (6-mer frequency, TF over GST control). Besides, the binding signal in test [13] was 1.22 fold enrichment (6-mer frequency, TF over GST control); in test [14], 1.32 fold enrichment (6-mer frequency, TF over GST control); in test [15] it was 1.31 fold enrichment (6-mer frequency, TF over GST control); in test [16], 1.24 fold enrichment (6-mer frequency, TF over GST control); in test [17], 1.42 fold enrichment (6-mer frequency, TF over GST control); in [18], 1.28 fold enrichment (6-mer frequency, TF over GST control).
